# Data reported in ChEMBL document CHEMBL5724796, “Tm Shift (DSF) assay results for EUbOPEN Chemogenomics Library” (2024).
# Key:
# Details in all cases: Compound concentration 20.0 uM
# [1] = target: Tyrosine-protein kinase ABL1 (Homo sapiens) (UniProt P00519)
# [2] = target: Bromodomain-containing protein 4 (Homo sapiens) (UniProt O60885)
# [3] = target: Cyclin-dependent kinase 2 (Homo sapiens) (UniProt P24941)
# [4] = target: Casein kinase I isoform delta (Homo sapiens) (UniProt P48730)
# [5] = target: Glycogen synthase kinase-3 beta (Homo sapiens) (UniProt P49841)
# [6] = target: Mitogen-activated protein kinase 1 (Homo sapiens) (UniProt P28482)
# [7] = target: T1, Aurora kinase A (Homo sapiens) (UniProt O14965)
# T1 sequence (whole entry): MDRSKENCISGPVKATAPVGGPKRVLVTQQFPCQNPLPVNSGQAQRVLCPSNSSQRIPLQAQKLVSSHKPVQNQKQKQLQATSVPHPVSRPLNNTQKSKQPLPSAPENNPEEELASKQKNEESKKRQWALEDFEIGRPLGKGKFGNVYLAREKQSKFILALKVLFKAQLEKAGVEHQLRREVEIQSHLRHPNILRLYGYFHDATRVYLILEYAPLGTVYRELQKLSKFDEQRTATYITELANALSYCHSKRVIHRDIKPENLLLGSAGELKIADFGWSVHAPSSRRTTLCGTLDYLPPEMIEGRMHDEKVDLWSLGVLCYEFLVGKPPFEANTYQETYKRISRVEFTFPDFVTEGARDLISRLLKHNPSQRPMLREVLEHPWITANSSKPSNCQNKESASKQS
# [8] = target: T2, Transcription intermediary factor 1-alpha (Homo sapiens) (UniProt O15164)
# T2 sequence (whole entry): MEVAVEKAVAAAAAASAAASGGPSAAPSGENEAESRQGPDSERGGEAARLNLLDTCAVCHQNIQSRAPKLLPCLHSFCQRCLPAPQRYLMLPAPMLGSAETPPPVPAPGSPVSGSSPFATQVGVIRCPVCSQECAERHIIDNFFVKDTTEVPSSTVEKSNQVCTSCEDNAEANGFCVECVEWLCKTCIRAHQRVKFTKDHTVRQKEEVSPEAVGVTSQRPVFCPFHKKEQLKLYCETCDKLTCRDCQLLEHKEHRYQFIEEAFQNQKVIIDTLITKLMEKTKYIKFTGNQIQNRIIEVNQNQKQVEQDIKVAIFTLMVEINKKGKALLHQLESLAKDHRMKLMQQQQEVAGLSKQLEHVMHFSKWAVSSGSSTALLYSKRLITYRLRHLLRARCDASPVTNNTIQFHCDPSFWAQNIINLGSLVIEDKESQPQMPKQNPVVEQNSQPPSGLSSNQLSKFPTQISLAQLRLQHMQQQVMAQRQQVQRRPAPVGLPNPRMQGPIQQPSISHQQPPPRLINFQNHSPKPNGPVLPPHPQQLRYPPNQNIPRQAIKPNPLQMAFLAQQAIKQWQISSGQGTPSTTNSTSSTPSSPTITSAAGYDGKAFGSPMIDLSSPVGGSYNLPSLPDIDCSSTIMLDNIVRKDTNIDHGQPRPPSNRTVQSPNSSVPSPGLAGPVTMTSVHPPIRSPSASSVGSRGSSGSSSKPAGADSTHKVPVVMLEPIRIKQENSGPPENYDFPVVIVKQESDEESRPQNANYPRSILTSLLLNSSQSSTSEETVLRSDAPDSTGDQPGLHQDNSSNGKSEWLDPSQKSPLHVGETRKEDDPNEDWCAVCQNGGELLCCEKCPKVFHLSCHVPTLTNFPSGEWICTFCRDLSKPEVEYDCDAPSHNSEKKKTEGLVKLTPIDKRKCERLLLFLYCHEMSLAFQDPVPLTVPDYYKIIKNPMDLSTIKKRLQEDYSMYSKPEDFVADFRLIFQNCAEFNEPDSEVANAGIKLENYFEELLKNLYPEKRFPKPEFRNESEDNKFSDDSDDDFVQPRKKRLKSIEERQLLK
# Chain of Tyrosine-protein kinase ABL1 (Homo sapiens) (P00519 whole entry): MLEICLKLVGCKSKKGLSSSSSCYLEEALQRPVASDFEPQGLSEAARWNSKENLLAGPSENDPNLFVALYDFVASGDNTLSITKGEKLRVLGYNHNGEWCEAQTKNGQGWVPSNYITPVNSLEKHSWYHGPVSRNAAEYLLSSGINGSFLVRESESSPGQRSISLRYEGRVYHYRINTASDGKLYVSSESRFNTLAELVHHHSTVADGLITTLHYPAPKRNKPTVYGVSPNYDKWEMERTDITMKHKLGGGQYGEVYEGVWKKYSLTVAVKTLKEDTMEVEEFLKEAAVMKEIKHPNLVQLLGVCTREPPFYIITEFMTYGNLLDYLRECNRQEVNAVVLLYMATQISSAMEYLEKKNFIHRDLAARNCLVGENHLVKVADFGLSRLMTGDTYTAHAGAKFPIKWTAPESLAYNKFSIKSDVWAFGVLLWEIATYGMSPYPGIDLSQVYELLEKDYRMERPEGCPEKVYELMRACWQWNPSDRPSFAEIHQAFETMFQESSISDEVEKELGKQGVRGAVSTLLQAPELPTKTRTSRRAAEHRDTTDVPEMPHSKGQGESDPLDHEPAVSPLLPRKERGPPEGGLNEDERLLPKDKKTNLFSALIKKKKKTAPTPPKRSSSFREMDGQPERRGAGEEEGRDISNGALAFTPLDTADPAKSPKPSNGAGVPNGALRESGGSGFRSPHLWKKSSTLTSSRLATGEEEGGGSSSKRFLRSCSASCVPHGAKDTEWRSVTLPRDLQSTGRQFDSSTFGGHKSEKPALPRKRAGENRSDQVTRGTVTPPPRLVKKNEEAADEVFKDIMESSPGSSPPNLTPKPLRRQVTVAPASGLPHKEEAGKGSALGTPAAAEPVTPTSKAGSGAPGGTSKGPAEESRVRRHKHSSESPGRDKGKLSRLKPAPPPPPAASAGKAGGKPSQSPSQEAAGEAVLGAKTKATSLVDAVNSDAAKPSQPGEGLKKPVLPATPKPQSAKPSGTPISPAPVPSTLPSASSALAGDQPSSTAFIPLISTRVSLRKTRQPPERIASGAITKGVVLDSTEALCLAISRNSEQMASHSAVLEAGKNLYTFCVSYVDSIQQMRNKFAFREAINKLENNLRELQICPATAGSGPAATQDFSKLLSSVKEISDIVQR
# Chain of Mitogen-activated protein kinase 1 (Homo sapiens) (P28482 whole entry): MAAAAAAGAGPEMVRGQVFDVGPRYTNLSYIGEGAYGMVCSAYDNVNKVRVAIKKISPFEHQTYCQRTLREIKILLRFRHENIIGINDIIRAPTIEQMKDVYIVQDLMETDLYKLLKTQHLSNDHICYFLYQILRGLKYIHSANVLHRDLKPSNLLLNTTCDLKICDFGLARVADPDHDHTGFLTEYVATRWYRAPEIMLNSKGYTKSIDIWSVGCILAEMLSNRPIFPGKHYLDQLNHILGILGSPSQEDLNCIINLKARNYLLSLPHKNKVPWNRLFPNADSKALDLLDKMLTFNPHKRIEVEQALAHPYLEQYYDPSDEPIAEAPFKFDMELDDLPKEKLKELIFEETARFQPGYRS
# Chain of Glycogen synthase kinase-3 beta (Homo sapiens) (P49841 whole entry, looked up): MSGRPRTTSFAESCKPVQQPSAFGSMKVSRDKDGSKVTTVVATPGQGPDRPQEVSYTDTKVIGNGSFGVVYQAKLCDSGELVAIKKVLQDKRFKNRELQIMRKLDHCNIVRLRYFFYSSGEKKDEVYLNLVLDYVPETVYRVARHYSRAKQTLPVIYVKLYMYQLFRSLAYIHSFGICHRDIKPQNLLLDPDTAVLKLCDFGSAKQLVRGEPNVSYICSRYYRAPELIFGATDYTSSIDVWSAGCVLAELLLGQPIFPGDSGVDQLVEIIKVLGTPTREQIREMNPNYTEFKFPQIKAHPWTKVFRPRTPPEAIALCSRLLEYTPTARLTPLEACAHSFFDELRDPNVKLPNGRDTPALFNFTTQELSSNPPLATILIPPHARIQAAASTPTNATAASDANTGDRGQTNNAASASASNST
# Chain of Casein kinase I isoform delta (Homo sapiens) (P48730 whole entry, looked up, canonical isoform): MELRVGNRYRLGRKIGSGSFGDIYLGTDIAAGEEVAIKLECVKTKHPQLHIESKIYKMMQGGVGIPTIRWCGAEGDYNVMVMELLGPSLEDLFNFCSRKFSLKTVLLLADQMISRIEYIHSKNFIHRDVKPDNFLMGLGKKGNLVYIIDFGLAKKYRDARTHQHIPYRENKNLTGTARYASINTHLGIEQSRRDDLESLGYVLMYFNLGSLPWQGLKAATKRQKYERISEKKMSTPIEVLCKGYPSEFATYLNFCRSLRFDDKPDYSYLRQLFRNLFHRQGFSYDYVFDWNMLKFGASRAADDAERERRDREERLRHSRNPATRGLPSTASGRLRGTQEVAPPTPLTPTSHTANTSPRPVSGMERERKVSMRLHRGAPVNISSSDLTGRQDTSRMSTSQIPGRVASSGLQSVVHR
Structure (SMILES),ΔTm [1],ΔTm [2],ΔTm [3],ΔTm [4],ΔTm [5],ΔTm [6],ΔTm [7],ΔTm [8]
CCC1CCCCN1C(=O)n1ncc(C(O)(c2ccccc2)c2ccccc2)n1 (stereo not drawn),-3.62 °C,-3.03 °C,-0.45 °C,0.07 °C,-6.94 °C,0.16 °C,-2.31 °C,-1 °C
CC(C)(C)OC(=O)NCCCCCN(CCc1ccccc1)C(=O)n1cc(-c2ccc(OC(F)(F)F)cc2)nn1,-0.13 °C,-3.63 °C,0.01 °C,-1.51 °C,-2.3 °C,0.71 °C,-2.16 °C,0.4 °C
O=C(NCCc1cc(C(=O)NO)no1)c1ccc(Cl)c(Cl)c1,1.11 °C,-2.11 °C,0.66 °C,0.6 °C,-1.05 °C,0.3 °C,-0.59 °C,-0.96 °C
COc1ccccc1C(=O)Nc1cc2c(cc1N1CCNC[C@H]1C)n(C)c(=O)n2C,0.51 °C,1.74 °C,0.17 °C,0.91 °C,0.41 °C,0.25 °C,-0.29 °C,0.27 °C
COC[C@@H]1CCCN1S(=O)(=O)c1ccc2c(c1)C(=O)C(=O)N2,0.35 °C,-1.47 °C,-0.41 °C,0.01 °C,-0.2 °C,-0.37 °C,-0.97 °C,-0.89 °C
CCCCCCCCCCCCCC(=S)NCCCC[C@H](NC(=O)OCc1ccccc1)C(=O)Nc1ccccc1,0.75 °C,2.49 °C,1.43 °C,0.13 °C,0.6 °C,0.45 °C,-2.19 °C,1.92 °C
CS(=O)(=O)N1CCN(C(=O)c2cnc3ccc(F)cc3c2N2CCC(C#N)(c3ccccc3)CC2)CC1,0.43 °C,-2.17 °C,-0.17 °C,0.48 °C,0.47 °C,-0.62 °C,-0.82 °C,0 °C
CC(=Cc1cc(C)ccc1C=C(C)C(=O)NC(=N)N)C(=O)N=C(N)N,0.75 °C,-2.96 °C,-0.11 °C,0 °C,-0.1 °C,0.25 °C,-2.39 °C,-3.05 °C
O=C1c2ccccc2C(=O)c2oc(-c3ccccc3)nc21,0.27 °C,-2.65 °C,0.44 °C,-0.2 °C,0.18 °C,-0.09 °C,-2.45 °C,1.13 °C
CNCCC(Oc1ccccc1OC)c1ccccc1 (stereo not drawn),0.01 °C,-1.45 °C,-0.03 °C,-0.42 °C,-0.93 °C,0.05 °C,-1.7 °C,0.03 °C
O=S(=O)(CSc1nnc(Br)n1Cc1ccc(Br)c2ccccc12)Nc1cccnc1,0.41 °C,-4.11 °C,-0.15 °C,-0.32 °C,-0.3 °C,0.05 °C,-1.41 °C,-0.15 °C
Cc1cc(C)nc(SCC(=O)Nc2ncc(Cc3cccc4ccccc34)s2)n1,1.25 °C,-0.67 °C,0.38 °C,5.19 °C,-0.21 °C,-4.06 °C,-1.18 °C,5.54 °C
NC(=S)c1cccc(-c2cn(C3CCN(S(=O)(=O)C(F)(F)F)CC3)c3cc(CNC(=O)C4CNC4)ccc23)c1,0.61 °C,-0.14 °C,1.5 °C,-0.09 °C,-0.8 °C,0.28 °C,-1.57 °C,0 °C
N#Cc1cccnc1N1CCN(C(=O)c2cccc(Cc3n[nH]c(=O)c4ccccc34)c2)CC1,0.57 °C,-2.92 °C,0.15 °C,0.14 °C,-0.23 °C,0.24 °C,-2.06 °C,-0.96 °C
COc1ccc(C(=O)N[C@H](C(=O)N2CCC[C@H]2C(=O)N[C@H](C(=O)C(F)(F)F)C(C)C)C(C)C)cc1,0.01 °C,0.28 °C,0.69 °C,-0.09 °C,-0.75 °C,0.2 °C,-1.47 °C,1.59 °C
CCNC(=O)c1noc(-c2cc(C(C)C)c(O)cc2O)c1-c1ccc(CN2CCOCC2)cc1,0.97 °C,-0.86 °C,0.79 °C,0.41 °C,0.48 °C,-0.06 °C,0.68 °C,0.38 °C
Nc1ncnc2c1ncn2[C@@H]1O[C@H](C(=O)N2CCN(CC(=O)Nc3cccc4c3CNC4=O)CC2)[C@@H](O)[C@H]1O,0.45 °C,-1.31 °C,-0.11 °C,0.22 °C,-0.59 °C,0.31 °C,-1.04 °C,-0.61 °C
CC(C)c1ccc(-c2cc(=O)c3ccccc3o2)cc1,1.37 °C,-0.23 °C,-0.03 °C,0.58 °C,0 °C,0.37 °C,-1.77 °C,-0.62 °C
CC1=NN(c2ccc(C(=O)O)cc2)C(=O)/C1=C/c1ccc(-c2cc(C)c(C)cc2[N+](=O)[O-])o1,3.73 °C,-0.48 °C,0.29 °C,0.15 °C,0.03 °C,0.41 °C,-0.94 °C,-1.19 °C
CCS(=O)(=O)Cc1cnc(Oc2ccc(F)cc2F)c(-c2cc(C)c3c(=O)[nH]ccn23)c1,0.69 °C,14.7 °C,0.81 °C,-0.35 °C,1.96 °C,0.23 °C,-0.65 °C,0.45 °C
COc1ccc(-c2ccc3c(c2)COC3=O)n2nc(C3(C(=O)OCC(C)C)CC3)nc12,0.4 °C,2.58 °C,0.54 °C,0.04 °C,-0.38 °C,1.36 °C,-1.67 °C,0.5 °C
